Over roughly 35,000 sequences, “fluorescence intensity (a.u.)” has its median near 10,000; the highest 2% begin near 52,000. The sample holds the highest values, similar sequences and a random draw of the others, so the mix is not that of the screen.

In the test the target is T1, OsWOX13 (Oryza sativa, UniProt Q5QMM3 1-267).
T1 sequence: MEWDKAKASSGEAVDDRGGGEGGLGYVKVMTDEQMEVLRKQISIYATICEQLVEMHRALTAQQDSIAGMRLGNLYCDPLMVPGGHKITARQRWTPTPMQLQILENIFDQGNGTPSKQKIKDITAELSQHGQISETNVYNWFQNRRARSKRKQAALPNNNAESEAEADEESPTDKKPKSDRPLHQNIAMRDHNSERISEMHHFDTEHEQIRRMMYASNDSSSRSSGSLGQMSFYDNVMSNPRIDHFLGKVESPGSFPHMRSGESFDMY
In words: protein-binding microarray (RPBM); PBS, 2% BSA, 51.3 ng/ul salmon testes DNA, 50 uM zinc acetate, 200 nM TF, 25 C, 1 h; high values mean tight binding. Conditions: protein: recombinant; tags: N-terminal polyhistidine and DsRed monomer fusion (pET32a); label: CyDye5-dUTP incorporated in the synthesized complementary strand; 3' TTTTT single-stranded linker to array surface; dsDNA, one strand shown. In short, it runs like this: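 Polyhistidine-tagged DsRed fusions of transcription factors, joined at the N-terminus, were expressed in E. coli BL21-CodonPlus and isolated on Ni–NTA. They were incubated at 200 nM for 1 h at 25 °C on a custom Agilent array, double-stranded and BSA-blocked, in PBS with 2% BSA, salmon testes DNA and 50 µM zinc acetate. The binding signal is per-feature fluorescence intensity (arbitrary units) read on an Axon 4000B scanner after washing.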
As for “AATAATTGAATATATTTTCATAATAAATTTGTCTTGGGTTCGGAGTCACCTAGTGCAG”, the binding signal is 44400 fluorescence intensity (a.u.).

Consider “AGAGTTGTAATTAACCTTTTCAGGTTGTATTGACTGCAAGCGGAGTCACCTAGTGCAG”, for which the binding signal was 3760 fluorescence intensity (a.u.).

Regarding “GGAACAGGTACCATAATTGTTAATAACCTAATACTGGGCCCGGAGTCACCTAGTGCAG”, the binding signal is 5270 fluorescence intensity (a.u.).

With “ATTTAAATCATCATCTATAGTCAATCTAATAGCTCACTCACGGAGTCACCTAGTGCAG”, the binding signal was 8910 fluorescence intensity (a.u.).

Turning to “ATTGATTTGATTGTATTCATAATCATACAATTATCTTAGCCGGAGTCACCTAGTGCAG”, the binding signal is 65200 fluorescence intensity (a.u.).

Turning to “TGAGAGTGGCATTTAATTGAATCCTATTATGATGGTGGCACGGAGTCACCTAGTGCAG”, the binding signal was 16100 fluorescence intensity (a.u.).

On to “CTGATTAGTGATTTATTTAATTTGAGGAATCATTTTGGCACGGAGTCACCTAGTGCAG”, for which the binding signal was 64900 fluorescence intensity (a.u.).

For “AACAATTGATTAGTACAAAATGGTACTTCCTCCGTTTCACCGGAGTCACCTAGTGCAG”, the binding signal is 56600 fluorescence intensity (a.u.).

Take “GTAATTTATATTGAAATGCAATTACTTCCTCCGTTTCACCCGGAGTCACCTAGTGCAG”: the binding signal is 21800 fluorescence intensity (a.u.).

“CGGAATTAATCTGATTATGTGAGTGAATTGGCATTTTGAACGGAGTCACCTAGTGCAG”: the binding signal is 30700 fluorescence intensity (a.u.).

For “AATTGATTTACAATACTTCCTCCGTTTCACAATATAAGTGCGGAGTCACCTAGTGCAG”, the binding signal is 24700 fluorescence intensity (a.u.).

Consider “ATAATTTGATCAAATTACATGTGATTTTGTGAAATTTACACGGAGTCACCTAGTGCAG”, for which the binding signal was 39700 fluorescence intensity (a.u.).

Take “ATGATGATTGACTTATGTGAATATATTGTCTATATATGCACGGAGTCACCTAGTGCAG”: the binding signal was 60300 fluorescence intensity (a.u.).

In the case of “AAATTCCGAATTTGATTCTTAATTAAGGCGAGCTATTCACCGGAGTCACCTAGTGCAG”, the binding signal was 3490 fluorescence intensity (a.u.).

For “ATAGTTAACAAAATTTGACAGCAAACTAAATGTAACCATTCGGAGTCACCTAGTGCAG”, the binding signal is 27800 fluorescence intensity (a.u.).

Regarding “GTATGATTAATTGAGTTTTAATTATTATAAAATTTTAAAACGGAGTCACCTAGTGCAG”, the binding signal is 22900 fluorescence intensity (a.u.).

In the case of “CATAACTAATTAGTAACACAAAGAATATTGATTAGATGATCGGAGTCACCTAGTGCAG”, the binding signal was 43100 fluorescence intensity (a.u.).

Take “TGCAATAAATTATAGATGACTGAACATTTACACTCTACAGCGGAGTCACCTAGTGCAG”: the binding signal is 15300 fluorescence intensity (a.u.).

Regarding “TGCATTAATTATTGGAGAGTGCGGTCTCCTCTCCTCCCTCCGGAGTCACCTAGTGCAG”, the binding signal was 23200 fluorescence intensity (a.u.).

For the sequence “CCAATTTAATAAAATAAATTGATACTATAAATATTACAATCGGAGTCACCTAGTGCAG”, the binding signal was 9090 fluorescence intensity (a.u.).

As to “TTGCACTGATTTTGTAACTTAAGGGATACGTCGTATCCGGCGGAGTCACCTAGTGCAG”, the binding signal is 6500 fluorescence intensity (a.u.).

As to “CTTGTTATTGAATAATGGATTAACTAACTAATAACTAACGCGGAGTCACCTAGTGCAG”, the binding signal is 12800 fluorescence intensity (a.u.).

For the sequence “ATTGATTATTATTTTAAAATAAAATGGCGTGTTAGGTTTTCGGAGTCACCTAGTGCAG”, the binding signal is 47300 fluorescence intensity (a.u.).

In the case of “AAGGAGAATTTTCTTGATTGAAATTATACATCATATTCATCGGAGTCACCTAGTGCAG”, the binding signal is 29500 fluorescence intensity (a.u.).

Turning to “GAAAATTATGTACATCCTCCGCTTAAAGATGACTATGAATCGGAGTCACCTAGTGCAG”, the binding signal is 4540 fluorescence intensity (a.u.).

For “GGGTGTGTAAGGGTAGGTGGAGGGGTGGGTGATGCGAGATCGGAGTCACCTAGTGCAG”, the binding signal was 4470 fluorescence intensity (a.u.).

“AGTGATTAGTGAAGCAAAGGAAGACGACGAGTGACACGAGCGGAGTCACCTAGTGCAG”: the binding signal was 21900 fluorescence intensity (a.u.).

As to “TCTTGCCAACTGATTGATCGATCCTGGAAGCTTGCTGCTGCGGAGTCACCTAGTGCAG”, the binding signal was 37900 fluorescence intensity (a.u.).

Regarding “ATAATGTCAAATTTCGTTCCATTGTGAAGAAATTTTGCCACGGAGTCACCTAGTGCAG”, the binding signal is 3410 fluorescence intensity (a.u.).

Consider “CATGATAGATCAGGCAGAGAGCAGATCAGAGCAAGCATGTCGGAGTCACCTAGTGCAG”, for which the binding signal was 11800 fluorescence intensity (a.u.).

In the case of “ATGGAATTGATTAGAAGCCAGCCAGGCAGGGGAGGGTCGTCGGAGTCACCTAGTGCAG”, the binding signal was 33900 fluorescence intensity (a.u.).

As for “GAGGGCAAGGCCCAGGGAAGCATATCTTGATAGTCGATATCGGAGTCACCTAGTGCAG”, the binding signal is 65500 fluorescence intensity (a.u.).

As for “GGTTCCACTATCAATCTTAGACAGTATAAACAGGTCAACACGGAGTCACCTAGTGCAG”, the binding signal was 5380 fluorescence intensity (a.u.).

For “TATTCTGATTGGAACTTATGAGTCTTGAATTCTTGATTCTCGGAGTCACCTAGTGCAG”, the binding signal was 39000 fluorescence intensity (a.u.).

On to “TTAATTACAAATTGATTTGATCACGTAGATAATTACATCACGGAGTCACCTAGTGCAG”, for which the binding signal is 62000 fluorescence intensity (a.u.).

With “TTTAAGATGATCAGATTTCTAATTGCAGTTCACCTTAACTCGGAGTCACCTAGTGCAG”, the binding signal was 7420 fluorescence intensity (a.u.).

With “CAAAATTGAAAACTTCTTATTTGAAATTCAAAACTTTCAACGGAGTCACCTAGTGCAG”, the binding signal is 10200 fluorescence intensity (a.u.).

For “GCTAATTTGGGCACCATATTGGGCCTGATTTTGGTAAACACGGAGTCACCTAGTGCAG”, the binding signal was 6980 fluorescence intensity (a.u.).

For “ATTATTTGTGATTTGATTGCTAGTGATTTGAACTAATGGCCGGAGTCACCTAGTGCAG”, the binding signal is 64300 fluorescence intensity (a.u.).

As for “AATCATTTAAAACATTGATTTTATTTGACGATAAAACTAGCGGAGTCACCTAGTGCAG”, the binding signal is 4690 fluorescence intensity (a.u.).

For the sequence “AATGGGAACTAATGGGCCGGATTGACTACTTTGCTACATTCGGAGTCACCTAGTGCAG”, the binding signal is 3240 fluorescence intensity (a.u.).

For “TGATAGATGGAAAATAAATTGGTAAAATTAGTAGATGGGACGGAGTCACCTAGTGCAG”, the binding signal was 39700 fluorescence intensity (a.u.).

These data come from publication PMC7819943, “Rice protein-binding microarrays: a tool to detect cis-acting elements near promoter regions in rice”.
